Results taken from ChEMBL document CHEMBL4513216, “Probing the Open Global Health Chemical Diversity Library for Multistage-Active Starting Points for Next-Generation Antimalarials” (ACS Infect Dis, 2020).
The whole screen tested about 65,000 compounds, of which about 2,100 (3.2%) showed an effect of 50% or more. The median lay at about -52%. The sample as a whole holds a higher share of strong results than the screen did.

The molecules below were run on Plasmodium falciparum (assay: Screen against P. falciparum Asexual Blood Stage (ABS), at 5uM). Conditions: tested at 5 uM.
Format: functional, Dd2

SMILES | INHIBITION
Cc1nc(CN2CCCC3(CCN(c4cccnc4)C3=O)C2)cs1 (stereo not given) | -34.3%
Cc1oncc1C(=O)N[C@@H]1CN(CC2CC2)C[C@@H]2CCCO[C@@H]21 | -164%
CCOc1ccc2ccccc2c1CNCC1CCS(=O)(=O)C1 (stereo not given) | 74.9%
COc1ccnc(CN2CCCC(CCc3ccc(F)cc3)C2)c1OC (stereo not given) | 88.9%
c1[nH]c(CC2CCCC2)nc1CN1CCCC2(CCOC2)C1 (stereo not given) | 82.2%
Cc1cccc(CN2C(=O)C[C@H]3[C@@H]2CCN3Cc2cccs2)n1 | -76.6%
O=C(O)[C@@H]1CN(CC(=O)N2CCCCC2)C[C@H]1c1ccc(F)cc1 | -140%
COc1ccc(CN2C[C@H]3CCC[C@@H](CN(C)C4CC4)[C@H]3C2)cn1 | 78.2%
CNS(=O)(=O)c1cccc(C(C)NCc2ccccc2OC)c1 (stereo not given) | 86.6%
COc1cc(CNCC(O)c2ccc(C)cc2)cc2c1OCO2 (stereo not given) | 74%
CC(N)Cc1ccccc1Sc1ccc(O)cc1 (stereo not given) | 72.4%
CSc1ccc(C2SCC(=O)Nc3c2c(=O)[nH]n3C2CCOCC2)cc1 (stereo not given) | -122%
COc1cc(C(C)NCc2ncccc2C)ccc1SC(F)F (stereo not given) | 75.7%
Cc1cccnc1CCNC(=O)[C@@]12CNC[C@@H]1CN(S(C)(=O)=O)C2 | -50.4%
CCN1C[C@H]2[C@@H](C1)N(S(=O)(=O)c1cccnc1)CC[C@H]2OC | -40.3%
Cc1nn(CCNC(C)Cn2cncn2)c(C)c1Cl (stereo not given) | -44.7%
O=C(Cc1cnc(-c2c(Cl)cccc2Cl)s1)N1CCC2(CC1)OCCO2 | -87.1%
COC[C@@H]1CCC[C@]12CN(Cc1cccc(C)n1)CCO2 | -26.8%
CC[C@H]1CN2CC[C@H]1C[C@@H]2CNC(=O)Nc1cccc(C(F)(F)F)c1 | -88.1%
CCN1CCC2(COCc3c(C)nc(N4CCOCC4)nc32)C1 (stereo not given) | -129%
CCOc1cc(CNCCCn2ccnc2)cc(Cl)c1OCC | 77.3%
COc1cc(N2CCN(CC3CC3)c3nc(C)ccc3C2)ncn1 | -65.6%
CC(NCC1CCN(CCO)CC1)c1ccc(Cl)cc1 (stereo not given) | 93.9%
COc1c(CNCCc2c[nH]c3cc(F)ccc23)c(C(C)C)nn1C | 59.7%
CC(O)CN1CCC(CNCc2cccc(C(F)(F)F)c2)CC1 (stereo not given) | 83.1%

SMILES | INHIBITION
O=C(C1CCOC1)N1CCC2(CCCNC2)CC1 (stereo not given) | 0.28%
c1ccc(CN2CCOCC3(CCN(C4CCOCC4)C3)C2)cc1 (stereo not given) | 82.2%
Cc1nc[nH]c1CN(C)CC1CCCN(CCc2ccc(Cl)cc2)C1 (stereo not given) | 82.9%
CCc1noc(CC)c1CC(=O)N1CCCC(N2CCCCC2)C1 (stereo not given) | -22.8%
CC(C)N1CCCC(C(=O)N2CCN(c3nsc4ccccc34)CC2)C1 (stereo not given) | 70.4%
CN1CCN(c2ccccc2NC(=O)NCCc2ccccc2)CC1 | 83.9%
Cc1nnc(N2CCCC3(CN(Cc4cccnc4)CCO3)C2)o1 (stereo not given) | -77.8%
COCCN(Cc1ccccc1Cl)c1nc(CCN)nc2ccccc12 | 89.5%
Cc1nc(NCC23CCCN2CCC3)cc(C2CCCNC2)n1 (stereo not given) | -54.3%
Cc1cccn2cc(CC(=O)N(CCN(C)C)CC3CCCO3)nc12 (stereo not given) | -84.6%
CNc1ncccc1CN1CCN2CCN(C)CC2C1 (stereo not given) | -92.1%
CC[C@@H]1N(CC2CC2)CCC[C@]12CCC(=O)N2 | -57.5%
O=C(C1CC1)N1CCC2(CC1)CNCCO2 | -34.5%
CC[C@@H]1N(Cc2cccnc2)CCC[C@]12CCC(=O)N2C | -25.2%
O=C(CCN1CCCC(CO)(CC2CC2)C1)NCc1cccc(Cl)c1 (stereo not given) | 80%
COc1ccc(CC(C)(O)CNC(=O)c2cccs2)cc1 (stereo not given) | 89.1%
Cn1ccc(CN2CCCC23CCNCC3)n1 | -53.7%
Cc1ccc(NCCCNC(=O)C2CCCN(Cc3ccco3)C2)nc1 (stereo not given) | 70.6%
CCN1CCC(CNCc2cc(C)ccc2OC)C1 (stereo not given) | 82.7%
CN(Cc1cccnc1)[C@@H]1CN(CC2CC2)[C@@H]2CCCO[C@H]12 | -1.12%
Cn1cc(CN2CC[C@]3(C[C@H](Oc4ccccn4)CO3)C2)cn1 | -20.3%
CCOc1ccc2ccccc2c1CNCC1CCNCC1 | 91.6%
COc1cccc(CN2CCN3C(=O)NC[C@H]3C2)n1 | -90.1%
CCc1ncc(C(=O)N2CC[C@H]3CC[C@@H](C2)N3C)cn1 | -3.55%
O=S1(=O)c2ccccc2OCC2(CCN(CCO)CC2)CN1CC1CC1 | 76.9%

SMILES | INHIBITION
N[C@H]1CN(CCOc2ccc(F)cc2)C[C@@H]1C1CC1 | 76.5%
CC(Cn1cccn1)NCC(=O)N(C)Cc1ccsc1 (stereo not given) | -27.7%
COc1ccc(CNCc2ccnc(N3CCCC3)c2)c(OC)c1 | 73.6%
CN(C)CCN1C(=O)CCCC12CCCN(Cc1cccs1)C2 (stereo not given) | 73.5%
CC(Cn1cccn1)NCC(=O)NCCc1cccs1 (stereo not given) | -8.14%
CN(Cc1ccccc1-n1cccn1)C[C@@H]1CCCN2CCCC[C@H]12 | 76%
c1cc2c(cc1CN1CC[C@H]3CO[C@H](CN4CCCC4)[C@H]3C1)OCO2 | 78.6%
CCC(CN1CCCC1)NC(=O)C1(c2cccc(F)c2)CC1 (stereo not given) | 84.7%
Cc1ccc2c(c1)C1(CCNCC1)CC2NC(C)C (stereo not given) | -31.2%
CS(=O)(=O)CCCNC1(c2cccc(Cl)c2)CCCC1 | 76%
Cc1cc(CN2CCC(CNS(=O)(=O)c3ccccc3F)CC2)c(C)o1 | 79.2%
COc1ccc2ncn(Cc3ncc[nH]3)c(=O)c2c1 | -84.2%
Cc1cc(CN2CC[C@H]3OCC[C@@]3(C(=O)N3CCOCC3)C2)no1 | -53.6%
O=C(c1ccc[nH]1)N1CCC2(CCCN2Cc2cccnc2)CC1 | -9.26%
COc1ccccc1CN1CCC(c2nn(CCN)c3nccnc23)C1 (stereo not given) | 75.5%
N#Cc1ccc(S(=O)(=O)NCCn2ccnc2)cc1Cl | -39.2%
CCC1CCCN(Cc2nc(N)c3ccccc3n2)C1 (stereo not given) | 74%
COc1ccc(CN2C[C@H]3CN(c4cncnc4)C(=O)[C@H]3C2)cc1 | -49.1%
CCC1CN(CC(=O)NCCN2CCCCC2)c2ccccc2S1 (stereo not given) | 72.3%
Fc1cnc(N2CCO[C@H]3CN(CC4CCC4)C[C@H]32)nc1 | -80%
Fc1ccc(CN2CCC3(CC2)CCN(Cc2nccs2)CC3)cc1 | 86.6%
O=C1CO[C@@H]2CNC[C@H]2N1CC1CC1 | -97.4%
CCc1ccccc1OCCNCCc1c[nH]cn1 | 71.2%
CO[C@@H]1CCN(Cc2ccoc2)C[C@@H]1Cc1ccccc1 | 89%
CNCC[C@H]1CC(C)(C)Oc2ccc(OCC3CC3)cc21 | 76.1%

SMILES | INHIBITION
Cc1cnc(N2CCN(C)c3ncccc3C2)nc1 | -91.5%
COc1ccc(C(=O)N2CCOC3(CNCCOC3)C2)c(OC)n1 (stereo not given) | -97.3%
CS(=O)(=O)N1CCC2(CCCN(Cc3ccccn3)C2)C1 (stereo not given) | -32.2%
CC(C)N(C)Cc1cncc2c1CCN(Cc1cccs1)C2 | 1.43%
O=c1cc(CN2CC[C@@H]3CC[C@H](C2)N3)c2cccc3c2n1CCC3 | -41.1%
O=C(COc1ccc(Cl)cc1Cl)N1CCCSCC1CN1CCOCC1 (stereo not given) | -30%
Cc1noc(C)c1CN1CCOC2(CCCN(c3nncs3)C2)C1 (stereo not given) | -103%
CN1CCN(c2ccc(CO)cc2F)CC1 | -62.7%
Cc1noc(C)c1CN1C(=O)[C@@H]2CC[C@H]1CN(Cc1nccs1)C2 | -122%
CC(=O)Nc1ccc(-c2ccccc2CCN)cc1 | -115%
c1cncc(CN2CCC3(CCCN(c4nncs4)C3)C2)c1 (stereo not given) | -82.9%
Cc1cccc(C)c1Nc1noc2c1CN(C(=O)c1cn(C)cn1)CC2 | 88.3%
NC(=O)CN1CCCCC1c1ccc(-n2ccnc2)nc1 (stereo not given) | -59.6%
c1ccc(CN2CCCC3(CCN(Cc4cccs4)C3)C2)nc1 (stereo not given) | 73.8%
Cc1nc(Nc2ccc(Cl)cn2)sc1C(=O)NCCCN1CCCCC1 | 81.4%
CC1(c2ccccc2)CCCN(Cc2cncn2C2CCCC2)C1 (stereo not given) | 91%
CC(C)Nc1ccc2nc(C3CCNCC3)nn2c1 | -54.1%
CCCNCc1ccc(-c2cc(N)nc3[nH]ccc23)cc1 | 72.3%
Cc1cccnc1CC(C)NC1CCSCC1 (stereo not given) | 23.6%
Cc1cccc(CO[C@@H]2CC[C@H]3[C@H]2OCCN3Cc2nccs2)n1 | -43.3%
Cc1n[nH]c(C)c1CNC(=O)c1cn(CCC2CCCCN2)nn1 (stereo not given) | -24.9%
COc1cc(C2SCC(=O)Nc3[nH]ncc32)cc2c1OCO2 (stereo not given) | -86.5%
CC(O)CN1CCN(C(=O)Cc2ccccc2Cl)CC1 (stereo not given) | -179%
Cc1nc(CN2CCOCC3(CCN(c4ncccn4)C3)C2)cs1 (stereo not given) | -42.9%
CCS(=O)(=O)NC[C@]12COC[C@H]1CN(Cc1cccnc1OC)C2 | -27.6%
